Source: PubChem BioAssay AID720517 (National Center for Advancing Translational Sciences (NCATS), 2013)
Inconclusive results are not listed. A call without a number means that no potency is given here. The source made the active and inactive calls. Calls follow the shape of the dose curve; as a rule, active = well fitted activation curve with a large enough effect; inconclusive = small, poorly fitted or top-dose-only effect; inactive = flat fitted curve, though single readings scatter.

Experiment: qHTS for Inhibitors of Cell Surface uPA Generation: FP59 Counterscreen for Cherry-picked Compounds
Settings: FP59 anthrax toxin cytotoxicity counterscreen, cells; series mostly up to 115 µM

**Q.** Which Potency does the source give for C/C(=N\NC(=S)NC(C)C)c1ccc(Cl)s1 here?
**A.** inactive

**Q.** Which Potency does the source give for Cc1cccc(/C=N/Nc2cc(N3CCOCC3)nc(N3CCOCC3)n2)c1 here?
**A.** inactive

**Q.** With COc1cc(/C=C(/C#N)C(=O)Nc2ccccc2)ccc1OCc1ccc(C(=O)O)cc1 as the molecule, how does the Potency read?
**A.** inactive

**Q.** With Nc1cc(=O)[nH]c(SCC(=O)Nc2cccc([N+](=O)[O-])c2)n1 as the molecule, how does the Potency read?
**A.** inactive

**Q.** For O=C(NCCS(=O)(=O)N1CCC2(CC1)OCCO2)c1ccc(F)cc1, which Potency is on record?
**A.** inactive

**Q.** For CCC(=O)N1CCC(NC(=O)Nc2ccc(OC(F)(F)F)cc2)CC1, which Potency is on record?
**A.** inactive

**Q.** For CCOC(=O)N1CCN(c2c(NCCCN3CCCCCC3)c(=O)c2=O)CC1, which Potency is on record?
**A.** inactive

**Q.** Which Potency does the source give for Cc1nn2c(=O)cc(CSc3nc4ccccc4[nH]3)nc2s1 here?
**A.** inactive

**Q.** With C/C(=N\NC(=O)c1ccccc1)c1c(C)[nH]n(-c2ccccc2)c1=O as the molecule, how does the Potency read?
**A.** inactive

**Q.** With Cc1ccc(N2C(=O)c3ccccc3C2(O)c2ccccc2)cc1 (centres undefined) as the molecule, how does the Potency read?
**A.** inactive

**Q.** With CC1=NN(C(N)=S)C(=O)C1N=Nc1ccccc1C(=O)O (centres undefined) as the molecule, how does the Potency read?
**A.** inactive

**Q.** For Cc1ccc2[nH]c(CN3CCN(C)C(CCO)C3)c(C)c2c1 (centres undefined), which Potency is on record?
**A.** inactive

**Q.** Which Potency does the source give for CC(=O)Nc1ccc(OS(=O)(=O)c2c(C)cc(C)cc2C)cc1 here?
**A.** inactive

**Q.** With COCCn1c(SCC(=O)Nc2ccc(F)cc2)nc2ccccc2c1=O as the molecule, how does the Potency read?
**A.** inactive

**Q.** With Cc1cccc(C(=O)Nc2cc(=O)n(C)c(=O)n2C)c1 as the molecule, how does the Potency read?
**A.** inactive

**Q.** Which Potency does the source give for Cc1cc(C)nc(N2N=C(C(F)(F)F)CC2=O)n1 here?
**A.** inactive

**Q.** Which Potency does the source give for COc1cc(/C=N/NC(=O)c2cc(-c3ccco3)nc3ccccc23)cc(OC)c1O here?
**A.** inactive

**Q.** For C=C(C)C(=O)O[C@H]1C/C(C)=C\C(=O)/C=C(\C)[C@H](O)[C@@H]2OC(=O)C(=C)[C@@H]21, which Potency is on record?
**A.** inactive

**Q.** Which Potency does the source give for Cc1nc(NC2CCCCC2)c2nnn(Cc3ccccc3Cl)c2n1 here?
**A.** inactive

**Q.** With O=C(NCCc1cn2ccsc2n1)c1cccs1 as the molecule, how does the Potency read?
**A.** inactive

**Q.** For COc1cccc(C(=O)NCc2ccc3[nH]c(C)cc3c2)c1, which Potency is on record?
**A.** inactive

**Q.** With CC(C)CN(C(=O)CN1CCC(C)CC1)c1c(N)n(CC(C)C)c(=O)[nH]c1=O as the molecule, how does the Potency read?
**A.** inactive

**Q.** With COc1ccc(C(=O)NC(C)c2cnn(-c3ccccn3)c2C)o1 (centres undefined) as the molecule, how does the Potency read?
**A.** inactive

**Q.** With COC(/C=C/Nc1ccc(Cl)cc1)=C(C#N)C#N as the molecule, how does the Potency read?
**A.** inactive

**Q.** For CCOC(=O)C1CCN(CC(=O)Nc2cc(C)nn2-c2nc3ccccc3s2)CC1, which Potency is on record?
**A.** inactive

**Q.** With COc1ccc(/C(C)=N/N2CCOCC2)c(O)c1 as the molecule, how does the Potency read?
**A.** inactive

**Q.** For COc1ccc(N(CN2C(=O)c3ccccc3C2=O)C(=O)C(C)C)cc1, which Potency is on record?
**A.** inactive

**Q.** For CC(C)(O)C#Cc1ccc(C(=O)N2CCCC(CCC(=O)NCc3ccccc3F)C2)cc1 (centres undefined), which Potency is on record?
**A.** inactive

**Q.** Which Potency does the source give for CC(C)NC(=O)NC(=O)CN1C(=O)NC(Cc2c[nH]c3ccccc23)C1=O (centres undefined) here?
**A.** inactive

**Q.** With CC(C)C(NC(=O)Cc1ccccc1)C(=O)N1CCN(c2cccc(Cl)c2)CC1 (centres undefined) as the molecule, how does the Potency read?
**A.** inactive

**Q.** Which Potency does the source give for O=C(COc1ccccc1F)NCC(c1ccc(F)cc1)N1CCOCC1 (centres undefined) here?
**A.** inactive

**Q.** Which Potency does the source give for O=C(COC(=O)c1ccc2ncsc2c1)NCc1cccc(Cl)c1 here?
**A.** inactive

**Q.** Which Potency does the source give for COC(=O)/C(C#N)=C/c1c(N2CCN(c3ccccc3)CC2)nc2c(C)cccn2c1=O here?
**A.** inactive

**Q.** Which Potency does the source give for CC(=O)N1CCN(C(=O)CSc2cc(C)c(Br)cc2C)CC1 here?
**A.** inactive

**Q.** With COc1ccc(C2NC(=O)CCC2[N+](=O)[O-])c(OC)c1OC (centres undefined) as the molecule, how does the Potency read?
**A.** inactive

**Q.** With CCCc1nn2c(=O)cc(CSCC(=O)Nc3ccccc3)nc2s1 as the molecule, how does the Potency read?
**A.** inactive

**Q.** Which Potency does the source give for CCN(c1ccc(OC)cc1)S(=O)(=O)c1ccc2c(c1)NC(=O)CS2 here?
**A.** inactive

**Q.** With CCn1c(=O)cc(C(=O)OC)sc1=Nc1ccc(F)c(F)c1 as the molecule, how does the Potency read?
**A.** inactive

**Q.** With COC(=O)CSc1nc(N2CCOCC2)c2c(c1C#N)CCCC2 as the molecule, how does the Potency read?
**A.** inactive
